Assay results: PubChem BioAssay (NCATS)
Where “and” joins values, the source holds several entries; their conditions need not be identical. Equal values may be shown once. Inconclusive results are not listed. Calls of active or inactive are those of the source. Unless noted, the rule behind the calls is not given here.

Assays:
[1] = qHTS profiling of the MIPE4 collection as inhibitors of Plasmodium falciparum (3D7) proliferation (AID 743344);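 note: scaled between DMSO vehicle wells and 0.29 µM artemisinin as full inhibition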; conditions: P. falciparum 3D7 in erythrocytes, SYBR Green DNA fluorescence, 72 h; at 28.5 µM unless noted
In short: (§1)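 Parasite DNA was quantified by SYBR Green I fluorescence (ex 485, em 535 nm) after overnight lysis in saponin/Triton buffer at room temperature. Cultures at 0.3% parasitemia and 2.5% hematocrit were first exposed to compound for 72 h at 37 C; signals were normalised to artemisinin (0.29 uM) and vehicle wells.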

[2] = qHTS profiling of the MIPE4 collection as inhibitors of Plasmodium falciparum (DD2) proliferation (AID 743345); conditions: P. falciparum Dd2 in erythrocytes, SYBR Green DNA, 72 h; at 28.5 µM unless noted
In short: as §1

[3] = qHTS profiling of the MIPE4 collection as inhibitors of Plasmodium falciparum (DD2) proliferation (Rep 2) (AID 743346); conditions: P. falciparum Dd2 in erythrocytes, SYBR Green DNA, 72 h; at 28.5 µM unless noted
In short: as §1

[4] = qHTS profiling of the MIPE4 collection as inhibitors of Plasmodium falciparum (HB3) proliferation (AID 743347);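 note: plate controls were DMSO vehicle wells for no effect and artemisinin wells for full effect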; conditions: P. falciparum HB3 in erythrocytes, SYBR Green DNA, 72 h; at 28.5 µM unless noted
In short: as §1

[5] = High-throughput drug toxicity screening in the BPDCN cell line Gen2.2 (AID 1224824); conditions: Gen2.2 BPDCN cells; at 45.8 µM (top of the series) unless noted;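 note: cells exposed to compounds for 48 h before reading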
In short: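 Gen2.2, 500 cells/well, phenol red-free RPMI/10% FBS/Pen-Strep; 48 h cpd, 37 °C/5% CO2; CTG lum, 15 min RT. Norm: DMSO = 100%, bortezomib 9.2 uM final = 0%.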

[6] = High-throughput drug toxicity screening in the BPDCN cell line Cal-1 (AID 1224825); conditions: Cal-1 BPDCN cell viability, qHTS; at 45.8 µM (top of the series) unless noted;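 note: cells exposed to compounds for 48 h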
In short: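 Viability of the BPDCN line Cal-1 is measured as ATP-based luminescence (CellTiter-Glo) following 48 h incubation with compounds. Percent activity uses DMSO-treated wells as 100% and 9.2 uM bortezomib as 0%.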

[7] = qHTS assay for measurement of the activity of small molecule inhibitors on Zika virus induced Caspase-3 activity in human iPSC derived neural progenitor cells (hNPCs) (AID 1224857; active = well fitted curve in the direction sought with a large enough effect; an effect the other way counts as inactive or inconclusive; note: % of control where 0% means no effect; nearly all actives have a fitted effect of over 65% in size)
In short: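 hNPCs seeded 350 cells/well, cultured 16–20 h; compounds added 1 h before ZIKV (2 FFU/cell), 37 C 6 h. Caspase-Glo 3/7 luminescence after 30 min RT; % inhibition from induction scaled to uninfected (0%) and infected (100%) wells.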

[8] = qHTS Assay for Identifying Gametocytocidal Compounds (AID 743244; active = well fitted curve in the direction sought with a large enough effect; an effect the other way counts as inactive or inconclusive; note: potency is the fitted concentration of half-maximal effect;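 for max response: % is set by controls: 0 for no effect and ±100 for the full control effect; actives lower the fluorescent signal which means gametocytes are killed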); conditions: P. falciparum 3D7 stage III-V gametocytes, alamarBlue, 72 h; max response: stronger effect = lower value
In short: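 P. falciparum 3D7 stage III–V gametocytes (20,000 cells/well) were exposed to compounds for 72 h at 37 °C, 5% CO2. AlamarBlue was then added for 24 h; decreased resorufin fluorescence (Ex 525/Em 598 nm) indicated loss of viability.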

[9] = qHTS assay for small molecule agonists of the antioxidant response element (ARE) signaling pathway measured by Nrf2-dependant transcriptional activity (AID 720636; active = well fitted curve in the direction sought with a large enough effect in the repeat runs; an effect the other way counts as inactive or inconclusive;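 note: HepG2 cells with an ARE-driven luciferase reporter; % of control where 0% means no effect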)
In short: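 Reporter gene assay, HepG2 ARE-luc: 16 hr compound, 37 C, 5% CO2; read-out luciferase luminescence.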

[10] = qHTS assay for small molecule agonists of the antioxidant response element (ARE) signaling pathway measured by Nrf2-dependant transcriptional activity - cell viability counter screen (AID 720653; active = well fitted curve in the direction sought with a large enough effect in the repeat runs; an effect the other way counts as inactive or inconclusive; note: % is set by controls: 0 for no effect and ±100 for the full control effect); conditions: ARE-bla HepG2 viability, CellTiter-Glo ATP luminescence, 16 h; max response: stronger effect = lower value
In short: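 ARE-bla HepG2 cells (2,000/well) rested 5 hrs at 37C/5% CO2, then exposed to compounds in DMSO for 16 hrs. Viability was read in the same wells as intracellular ATP by luminescence, 30 min at room temperature after reagent addition.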

[11] = qHTS assay for cell viability of HEK293 cells (AID 743288; active = well fitted curve in the direction sought with a large enough effect; an effect the other way counts as inactive or inconclusive; note: % is set by controls: 0 for no effect and ±100 for the full control effect; nearly all actives have a fitted effect of over 50% in size); conditions: ATP luminescence (CellTiter-Glo), 18 h; max response: stronger effect = lower value
In short: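 Quantitative high-throughput screen: compounds were pinned onto parental HEK293 cells (2,000 per well) after a minimum 5 h settling at 37 C, incubated 18 h at 37 C, and intracellular ATP measured by luciferase luminescence.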

[12] = qHTS assay for cell viability of the p53RE-bla HCT-116 cell line (AID 743292; active = well fitted curve in the direction sought with a large enough effect; an effect the other way counts as inactive or inconclusive; note: % is set by controls: 0 for no effect and ±100 for the full control effect; nearly all actives have a fitted effect of over 55% in size)
In short: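 Readout: CellTiter-Glo luminescence after 30 min RT. Treatment: compounds in DMSO, 16 h, 37 C. Cells: CellSensor p53RE-bla HCT-116, 4,000/well, preincubated 5 h.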

[13] = qHTS assay for small molecule antagonists of the retinoid-related orphan receptor gamma (ROR-gamma) signaling pathway - cell viability counter screen (AID 720652; active = well fitted curve in the direction sought with a large enough effect in the repeat runs; an effect the other way counts as inactive or inconclusive;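 note: CHO reporter cells with doxycycline-induced ROR-gamma expression; compound exposure lasted 16 hr before ATP read; % is set by controls: 0 for no effect and ±100 for the full control effect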)
In short: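 Cytotoxicity counter screen: intracellular ATP (CellTiter-Glo luminescence) measured in the doxycycline-induced CHO RORE-luciferase reporter line after 16 hr compound exposure at 37 C, 5% CO2.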

[14] = qHTS assay for measurement of the activity of small molecule inhibitors on Zika virus induced Caspase-3 activity in human astrocytoma cells (AID 1224859; active = well fitted curve in the direction sought with a large enough effect; an effect the other way counts as inactive or inconclusive;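 note: plate controls were ZIKV-infected untreated cells for no effect and uninfected cells for full effect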)
In short: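 Luminescence read-out (Caspase-Glo 3/7, 30 min RT) of caspase activity in SNB-19 cells infected 6 h with ZIKV, 2 FFU/cell, after 1 h compound pretreatment; % inhibition from induction normalised to uninfected (0%) and infected (100%) wells.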

[15] = biological target: T1, Hexokinase-4 (Homo sapiens) + Glucokinase regulatory protein (Homo sapiens) (UniProt P35557+Q14397); assay: qHTS assay for inhibitors of recombinant human GCK-GKRP interaction: Diaphorase-coupled assay (AID 743205; active = well fitted curve in the direction sought with a large enough effect; an effect the other way counts as inactive or inconclusive)
In short: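 Inhibitors of the GCK–GKRP complex relieve GKRP suppression of GCK, detected through a G6PDH–diaphorase cascade reducing resazurin. Human GST-GCK and FLAG-GKRP are used at 10 nM with 5 mM glucose and 0.4 mM ATP.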

[16] = biological target: T1, Hexokinase-4 (Homo sapiens) + Glucokinase regulatory protein (Homo sapiens); assay: qHTS assay for inhibitors of recombinant human GCK-GKRP interaction: ADP-Glo assay (AID 743206; active = well fitted curve in the direction sought with a large enough effect; an effect the other way counts as inactive or inconclusive;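 note: plate controls were DMSO plus enzyme for no effect and no enzyme for full effect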)
In short: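 Pin-transferred compounds meet a 15 nM GST-GCK/15 nM FLAG-GKRP/2 uM S6P mix (dispense concentrations). ATP is then added to 0.4 mM final with 5 mM glucose, and the reaction runs 60 min at room temperature. ADP is quantified luminescently.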

[17] = biological target: T1, Hexokinase-4 (Homo sapiens) + Glucokinase regulatory protein (Homo sapiens); assay: qHTS assay for inhibitors of recombinant human GCK-GKRP interaction: HTRF assay (AID 743207; active = well fitted curve in the direction sought with a large enough effect; an effect the other way counts as inactive or inconclusive;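 note: 0% = DMSO with GCK present and -100% = DMSO wells lacking GCK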)
In short: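 Steps: dispense GCK–GKRP complex (5 nM each, GST- and FLAG-tagged) with 2 uM S6P; pin in compounds; add XL665/Eu-cryptate-labelled antibodies; incubate 60 min at room temperature; read time-resolved FRET at 665 and 615 nm.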

[18] = qHTS profiling for inhibitors of Plasmodium falciparum (3D7) proliferation (AID 743322);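 note: infected erythrocytes exposed to compound for 72 h before lysis; 100% = DMSO vehicle wells and 0% = 0.29 µM artemisinin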; conditions: P. falciparum 3D7 proliferation; at 28.7 µM (top of the series)
In short: as §1

[19] = qHTS profiling for inhibitors of Plasmodium falciparum (DD2) proliferation (AID 743323); conditions: lower = more inhibition; at 28.7 µM (top of the series)
In short: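 Parasite proliferation measured via DNA-dye fluorescence, as uninfected erythrocytes lack DNA. Cultures at 0.3% parasitemia and 2.5% hematocrit incubated 72 h with compound; signal scaled between vehicle and 0.29 uM artemisinin wells.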

[20] = qHTS profiling for inhibitors of Plasmodium falciparum (HB3) proliferation (AID 743324; active = well fitted curve in the direction sought with a large enough effect; an effect the other way counts as inactive or inconclusive;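 note: 100% = DMSO vehicle wells and 0% = artemisinin-treated control wells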); conditions: Plasmodium falciparum HB3 blood-stage proliferation; at 28.7 µM (top of the series)
In short: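 SYBR Green fluorescence (485 ex/535 em) of lysed cultures, incubated overnight at room temperature in the dark, quantifies parasite DNA. Infected erythrocytes at 0.3% parasitemia and 2.5% hematocrit were exposed 72 h; values normalized to DMSO and 0.29 uM artemisinin controls.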

T1 sequence (P35557 whole entry, looked up): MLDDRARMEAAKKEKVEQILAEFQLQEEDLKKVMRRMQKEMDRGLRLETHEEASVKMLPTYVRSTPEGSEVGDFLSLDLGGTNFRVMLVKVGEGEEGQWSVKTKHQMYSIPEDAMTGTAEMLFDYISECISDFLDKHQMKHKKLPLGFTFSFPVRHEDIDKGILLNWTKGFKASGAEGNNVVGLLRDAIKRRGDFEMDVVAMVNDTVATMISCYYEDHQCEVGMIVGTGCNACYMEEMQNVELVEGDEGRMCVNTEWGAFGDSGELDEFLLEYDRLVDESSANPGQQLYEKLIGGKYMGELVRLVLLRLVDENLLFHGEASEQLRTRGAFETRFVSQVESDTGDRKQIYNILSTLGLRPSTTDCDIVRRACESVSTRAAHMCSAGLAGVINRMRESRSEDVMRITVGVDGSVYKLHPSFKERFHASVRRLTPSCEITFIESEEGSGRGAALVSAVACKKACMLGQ
T1 sequence (Q14397 whole entry, looked up): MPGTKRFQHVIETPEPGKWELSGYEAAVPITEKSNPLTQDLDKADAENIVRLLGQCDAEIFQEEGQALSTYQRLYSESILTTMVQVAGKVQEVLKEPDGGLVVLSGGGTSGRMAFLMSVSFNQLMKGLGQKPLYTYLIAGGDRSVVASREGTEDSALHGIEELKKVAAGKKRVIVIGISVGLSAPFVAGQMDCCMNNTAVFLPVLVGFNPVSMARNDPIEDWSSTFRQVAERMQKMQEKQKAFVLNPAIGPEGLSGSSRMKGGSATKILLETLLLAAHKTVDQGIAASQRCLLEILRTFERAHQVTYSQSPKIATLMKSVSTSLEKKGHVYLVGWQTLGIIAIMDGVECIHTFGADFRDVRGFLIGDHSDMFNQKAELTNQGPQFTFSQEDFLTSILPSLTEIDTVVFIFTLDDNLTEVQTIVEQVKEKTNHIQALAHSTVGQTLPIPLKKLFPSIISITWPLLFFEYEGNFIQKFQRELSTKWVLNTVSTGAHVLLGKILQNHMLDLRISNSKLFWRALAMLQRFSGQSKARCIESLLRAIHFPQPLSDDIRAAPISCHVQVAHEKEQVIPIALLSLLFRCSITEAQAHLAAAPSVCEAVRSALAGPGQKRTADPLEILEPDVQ

Cc1cccc(N(C)C(=S)Oc2ccc3ccccc3c2)c1
parasite growth, % of DMSO control [1]: 51.5%
parasite growth remaining, % of DMSO control (lower = more inhibition) [2]: 84.1%
parasite growth, % of control (lower = inhibition) [3]: 51.6%
growth, % of control [4]: 50.4%
cell viability, % of control (lower = more cytotoxic) [5]: 227%
viability (% of control) [6]: 79.3%
Potency [7]: inactive

Oc1c(Cl)cc(Cl)c2cccnc12
Potency [8]: 7.08 µM (active)
parasite growth, % of DMSO control [1]: 123%
parasite growth remaining, % of DMSO control (lower = more inhibition) [2]: 94.2%
parasite growth, % of control (lower = inhibition) [3]: 45.4%
growth, % of control [4]: 347%
cell viability, % of control (lower = more cytotoxic) [5]: 10.5%
viability (% of control) [6]: 9.09%
Potency [7]: inactive

OC(Cn1cncn1)(Cn1cncn1)c1ccc(F)cc1F
outcome [9]: inactive
max response [10]: 0.0873% (inactive)
max response [8]: -0.14% (inactive)
max response [11]: -6.93% (inactive)
Potency [12]: inactive
parasite growth remaining, % of DMSO control (lower = more inhibition) [2]: 101%
cell viability, % of control (lower = more cytotoxic) [5]: 66.2%
viability (% of control) [6]: 114%
Potency [7]: inactive

NC(N)=NC(N)=NCCc1ccccc1
outcome [9]: inactive
Potency [13]: inactive
max response [10]: -24.7% (inactive) and -24.4% (inactive)
max response [8]: 18.8% (inactive) and 0.965% (inactive)
max response [11]: -5.89% (inactive) and -15.7% (inactive)
Potency [12]: inactive
parasite growth, % of DMSO control [1]: 21.2%
parasite growth remaining, % of DMSO control (lower = more inhibition) [2]: 38.8%
parasite growth, % of control (lower = inhibition) [3]: 47%
growth, % of control [4]: 50.7%
viability (% of control) [6]: 75.1%
Potency [7]: inactive
Potency [14]: inactive

Cc1nnc(NS(=O)(=O)c2ccc(N)cc2)s1
outcome [9]: inactive
Potency [13]: inactive
max response [10]: 4.88% (inactive)
max response [11]: 0.46% (inactive)
Potency [12]: inactive
parasite growth, % of DMSO control [1]: 22.2%
parasite growth remaining, % of DMSO control (lower = more inhibition) [2]: 17.6%
parasite growth, % of control (lower = inhibition) [3]: 8.26%
growth, % of control [4]: 38.9%
cell viability, % of control (lower = more cytotoxic) [5]: 114%
viability (% of control) [6]: 13.2%
Potency [7]: inactive

Nc1ccc(S(=O)(=O)Nc2ccccn2)cc1
max response [8]: 3.9% (inactive)
parasite growth, % of DMSO control [1]: 89.8%
parasite growth remaining, % of DMSO control (lower = more inhibition) [2]: 89.4%
parasite growth, % of control (lower = inhibition) [3]: 84.7%
growth, % of control [4]: 54.6%
cell viability, % of control (lower = more cytotoxic) [5]: 123%
viability (% of control) [6]: 112%
Potency [7]: inactive

Cc1ccc(S(=O)(=O)N[C@@H](Cc2ccccc2)C(=O)CCl)cc1
outcome [15]: inactive
outcome [16]: inactive
outcome [17]: inactive
max response [8]: 11.5% (inactive)
parasite growth, % of DMSO control [1]: 90.3%
parasite growth remaining, % of DMSO control (lower = more inhibition) [2]: 91.3%
parasite growth, % of control (lower = inhibition) [3]: 79.2%
growth, % of control [4]: 84.3%
cell viability, % of control (lower = more cytotoxic) [5]: 4.27%
viability (% of control) [6]: 3.45%
Potency [7]: inactive

Cc1c(-c2ccc(O)cc2)n(Cc2ccc(OCCN3CCCCCC3)cc2)c2ccc(O)cc12
viability (% of control) [6]: 121%
Potency [7]: inactive
Potency [14]: inactive

CC1=CC(=O)c2ccccc2C1=O
remaining parasite growth % (stronger effect = lower value) [18]: 0.179%
activity, percent of control [19]: 0.841%
remaining proliferation (% of control), lower = more inhibition [20]: 4.17%
parasite growth, % of DMSO control [1]: 40.3%
parasite growth remaining, % of DMSO control (lower = more inhibition) [2]: 48%
parasite growth, % of control (lower = inhibition) [3]: 10.3%
growth, % of control [4]: 23.6%
cell viability, % of control (lower = more cytotoxic) [5]: 2.97%
viability (% of control) [6]: 1.39%
Potency [7]: inactive
